From PubChem BioAssay AID588814 (The Scripps Research Institute Molecular Screening Center, 2011) come the findings set out here.

The structures appear in SMILES notation. The campaign covered roughly 360,000 compounds. About 1,200 (0.33%) were called active. This excerpt belongs to a sample that is enriched for actives. A number with no mark means an inactive call.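 How the source made its calls: active means activation above the run's mean compound activation plus 3 SD (cut at about 16% in these data); inactive means the rest.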

In this experiment the target is Muscarinic acetylcholine receptor M1 (Homo sapiens) (UniProt P11229). The experiment is described as follows: human M1 muscarinic receptor agonists, primary screen, Fluo-8 calcium fluorescence, CHO-K1 cells, HTS (AID 588814).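 Further: peak over basal fluorescence ratio within a 140 s kinetic read after compound addition.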 As to conditions: CHO-K1 hM1, Fluo-8 calcium fluorescence, agonist mode; at 3 µM; stronger effect = higher value; 0% DMSO, 100% acetylcholine EC100.
Muscarinic acetylcholine receptor M1 (Homo sapiens), sequence (P11229 whole entry, looked up): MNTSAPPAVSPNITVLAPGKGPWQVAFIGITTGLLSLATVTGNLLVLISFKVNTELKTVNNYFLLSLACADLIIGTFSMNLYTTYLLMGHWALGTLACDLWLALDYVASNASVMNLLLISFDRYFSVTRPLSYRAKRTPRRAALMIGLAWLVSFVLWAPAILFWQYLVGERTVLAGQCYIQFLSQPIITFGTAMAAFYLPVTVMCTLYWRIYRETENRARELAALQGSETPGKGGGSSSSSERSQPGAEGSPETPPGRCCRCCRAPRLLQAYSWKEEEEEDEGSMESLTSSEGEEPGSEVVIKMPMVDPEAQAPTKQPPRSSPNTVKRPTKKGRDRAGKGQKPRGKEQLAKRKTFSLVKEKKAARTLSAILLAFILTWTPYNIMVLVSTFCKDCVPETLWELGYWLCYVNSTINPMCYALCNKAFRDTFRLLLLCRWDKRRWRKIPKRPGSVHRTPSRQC
For the molecule `Cc1onc(-c2ccccc2)c1C(=O)NNC(=S)NC(=O)c1ccc(F)cc1`, the activation is 70.4% (active).
The figure for `O=C(OCC(=O)N1CCCCCC1)c1cccc(Cl)c1Cl` is -4.74%; for `CC(C)CC(=O)NC(=S)NCc1ccccc1` it is -7.45%.
The figure for `CSc1nc2nc(-c3cccc(C(F)(F)F)c3)ccn2n1` is -3%; for `Cc1cc(Br)cn2c(Cc3ccsc3)c(-c3ccc(C#N)cc3)nc12` it is -1.39%; for `CN(CCc1ccccc1)C(=O)c1cccc(NC(=O)Cc2cccc(NC(=O)C3CCCN(C(=O)CCc4ccccc4)C3)c2)c1` (stereo not drawn) it is -7.79%.
The figure for `CCOC1=C2[C@@H](CN(S(=O)(=O)c3ccc(C)cc3)[C@H]2c2ccccc2F)[C@H]2C(=O)N(Cc3ccccc3)C(=O)[C@H]2C1` is -5.09%; for `O=C(c1ccccc1)c1cccn1CC(=O)N1CCN(c2ccc(F)cc2)CC1` it is 0.36%.
Take `CC(NC(=O)CSc1nc2c(cc1C#N)CN(C)CC2)c1ccccc1` (stereo not drawn): the activation is 18.6% (active).
As to `CCOc1ccc(Cn2nnc(C(=O)NCc3ccccc3)c2N)cc1`, the activation is 41% (active).
As for `COc1ccc(CCNC(=O)/C(C#N)=C2\N=C(NC(=O)c3cccs3)c3ccccc32)cc1`, the activation is 0.74%.
As for `CCS(=O)(=O)n1nc(-c2ccccc2)nc1SCc1ccccc1`, the activation was -2.07%.
On to `NS(=O)(=O)c1ccc(NC(=O)COC(=O)c2ccco2)cc1`, for which the activation was -0.06%.
Turning to `CCCNC(=O)C1CC(=O)N(c2ccc(OCc3ccccc3)cc2)C1` (stereo not drawn), the activation was 1.07%.
The figure for `N#C/C(=C\c1ccc(N2CCOCC2)o1)C(=O)N1CCOCC1` is 2.53%; for `CCN(CC)c1ccc(C2C3CCCCC3(O)CCN2CC(=O)Nc2ccccc2)cc1` (stereo not drawn) it is -4.34%; for `CCOC(=O)[C@H]1[C@H]2COc3cc(OC)ccc3[C@@H]2N2C(=O)N(c3ccc(Br)cc3)C(=O)[C@@]12C` it is -5.08%.
On to `Cc1ccc(NS(=O)(=O)c2cc3c(cc2Br)NC(=O)CO3)cc1C`, for which the activation was 21.6% (active).
The figure for `O=C(c1cnccn1)N1CCN(S(=O)(=O)c2cccc(Cl)c2)CC1` is -0.88%; for `Nc1c(C(=O)Nc2ccc3c(c2)OCCO3)nnn1Cc1ccccc1` it is 1.21%.
The figure for `CSCc1cc(N(C)C)nc(SCc2ccc(Cl)cc2Cl)n1` is 1.65%.
The figure for `Cc1cccc(NC(=S)NCCc2ccc(Cl)cc2)c1C` is -5.48%; for `COc1ccc(OC)c(NC(=O)CN(Cc2ccc(Cl)cc2)S(C)(=O)=O)c1` it is -5.87%.
With `O=c1c2ccccc2c(-c2ccccc2)nn1-c1ccccn1`, the activation is -1.79%.
Consider `NS(=O)(=O)c1ccc(NC(=O)COC(=O)c2c3c(nc4ccccc24)/C(=C\c2ccc4c(c2)OCO4)CCC3)cc1`, for which the activation is 62.8% (active).
For `COc1ccc(CNC(=O)c2nnn(CC(=O)Nc3cc(C)cc(C)c3)c2N)cc1`, the activation was -1.24%.
For `CCc1nc2ccc(C(=O)Nc3ccc(OC)c(OC)c3)cn2c1N(C)C(=O)c1cccc(OC)c1`, the activation was -2.95%.
Consider `COc1ccc(CCCc2nnc(SCc3nc4ccccc4c(=O)[nH]3)n2C)cc1`, for which the activation is -15.5%.
Regarding `CCc1nc2ccc(C(=O)Nc3cccc(OC)c3)cn2c1N(CCC(C)C)CCN(C)C`, the activation is 29.4% (active).
On to `CCN(CC)CCCC(C)n1c2nc(=O)[nH]c(=O)c-2nc2cc(Cl)ccc21` (stereo not drawn), for which the activation was 182% (active).
As for `O=C1Nc2ccc([N+](=O)[O-])cc2C1=Nc1cccc(CO)c1`, the activation is 0.24%.
The figure for `O=C(COc1ccc(Cl)cc1)Nc1ccccc1CO` is -3.25%; for `O=C(/C=C/c1ccc(F)cc1)NC(=S)NNC(=O)c1cccnc1` it is 1.15%; for `O=C(/C=C(O)/C=C/c1ccc(O)cc1)/C=C/c1ccc(O)cc1` it is 30% (active).
Turning to `Cc1ccccc1N/C(SCc1ccc(Cl)cc1)=C(/C#N)C(N)=O`, the activation is -7.61%.
The figure for `CC1CC(C)(C)CC2(C1)NC(=O)N(CC(=O)Nc1nccs1)C2=O` (stereo not drawn) is -1.16%; for `O=S(=O)(c1cccs1)N1CCN(CCOc2ccccc2)CC1` it is -2.7%; for `CCN(CC)c1ccc2oc(=O)c(C)nc2c1` it is 49% (active).
Turning to `CC(=O)OCCC(C)C`, the activation was -3.12%.
The figure for `C=CCn1c(SCc2c(C(=O)OC)sc(N)c2C(=O)OC)nnc1-c1ccc(Cl)cc1` is 0%; for `Cc1nn(-c2ccccc2)c(NC(=O)c2cccs2)c(-c2ccc(Cl)cc2)c1=O` it is -7.73%; for `Cc1ccc(Cn2c(C)c3cnn(CC(=O)NCc4ccccn4)c(=O)c3c2C)cc1` it is 8.5%.
The figure for `COc1ccc(C(=O)NC(=O)CSc2nnc(-c3ccco3)n2-c2ccccc2)cc1` is -3.2%; for `NC(=O)C1CCN(C(=O)c2cn(-c3ccccc3)nc2-c2cccnc2)CC1` it is -0.33%.
The figure for `Cc1cccc(NC(=O)c2ccc3c(=O)n(CC4CCCO4)c(=S)[nH]c3c2)c1` (stereo not drawn) is -0.37%.
On to `O=C(CN1C(=O)CC(c2ccccc2)S(=O)(=O)c2ccccc21)NC1CCCC1` (stereo not drawn), for which the activation is -3.97%.
For the molecule `O=C(NN1CCOCC1)c1cccc(F)c1`, the activation is -3.15%.
For the molecule `CCOC(=O)N(Cc1ccccc1)C1CC1`, the activation was -2.66%.
The figure for `O=C1NCCn2nc3ccccc3c21` is -2.22%.
As for `CC1Cc2ccccc2N1CC(=O)Nc1ccc(S(N)(=O)=O)cc1` (stereo not drawn), the activation was 0.2%.
Consider `O=C(CCN1CCN(c2ccccc2)CC1)NNC(=S)Nc1ccccc1`, for which the activation is -3%.
As for `CCCNC(=O)CCn1nc(-c2ccccc2)c2ccccc2c1=O`, the activation is -3.19%.
`CC1CCN(C(=O)CSc2nnc(-c3ccco3)n2N)CC1`: the activation is -4.05%.
The figure for `CCN(CC)C(=O)C1=C(C)N(Cc2ccc(OC)cc2)C(=O)C(CC(=O)NCCCCc2ccccc2)C1` (stereo not drawn) is 23.1% (active).
In the case of `CC(=O)NC(CC(=O)Nc1nc(-c2ccccc2)c(C(C)=O)s1)c1ccccc1` (stereo not drawn), the activation was -2.65%.
The figure for `CCC(C(=O)Nc1ccc(C(C)C)cc1)c1ccccc1` (stereo not drawn) is 29.4% (active).
In the case of `CCOC(=O)N1CCN(C(=O)c2nn(-c3ccc(C)cc3)c(=O)c3c2c2ccccc2n3C)CC1`, the activation was -4.51%.
The figure for `Nc1nc(SCC(=O)NNc2c(Cl)cc(Cl)cc2Cl)n[nH]1` is -4.83%; for `O[C@H]1C[C@H](c2ccc(Cl)cc2)N(Cc2cccs2)C[C@@H]1n1cc(C2CC2)nn1` it is 1.89%.
The figure for `COC(=O)c1cc(NS(=O)(=O)c2ccc3c(c2)c(=O)n(C)c(=O)n3C)cc(C(=O)OC)c1` is -0.41%; for `CCCc1cc(=O)[nH]c(SCC(=O)Nc2ccc(S(=O)(=O)N3CCCC3)cc2)n1` it is -4.58%.
The figure for `O=C(NNC(=S)NCc1ccccc1)c1ccc(OC(F)F)cc1` is -4.38%.
As to `COc1cccc(C=CC(=O)C=CC=Cc2ccccc2)c1`, the activation is -0.1%.
The figure for `CC(=O)Nc1cc(-c2ccccc2F)cn2c(-c3cccc(C(F)(F)F)c3)cnc12` is -3.25%; for `O=C(NC1CCCCC1)N1CCc2[nH]c3ccccc3c2C1` it is 18.1% (active).
Regarding `CCCOc1ccc(F)cc1-c1cc(C(=O)NCc2ccc(F)cc2)[nH]n1`, the activation was -7.18%.
Regarding `O=C(N=C1SC2CS(=O)(=O)CC2N1Cc1ccccc1)c1ccccc1` (stereo not drawn), the activation was 0.69%.
The figure for `Cc1ccccc1NC(=O)c1cc(S(=O)(=O)N2CCOCC2)cs1` is -2.94%; for `O=S1(=O)C[C@@H](N2CCN(CCO)CC2)[C@H](COCc2ccccc2)N1` it is 17.3% (active); for `CCN(CC)c1ccc(/C=N/NC(=O)CNC(=O)c2cccs2)cc1` it is -4.5%.
For `O=C1c2ccccc2NC(c2ccccn2)N1NS(=O)(=O)c1ccccc1` (stereo not drawn), the activation was 0.48%.
The figure for `Cn1cccc1C(=O)NNC(=O)COc1ccc(Br)cc1` is -2.51%; for `CCc1ccc(NC(=O)N2CCc3ccccc3C2)cc1` it is -5.56%; for `O=C(Cn1ncc2c3ccccc3n(Cc3ccccc3)c2c1=O)NCc1ccccn1` it is -0.49%.
The figure for `Cc1cc2nc3c(=O)n(Cc4ccccc4)c(=O)[nH]c3nc2cc1N` is 24.8% (active); for `COCCCNC(=O)C1CC(=O)N(c2ccc(C)cc2)C1` (stereo not drawn) it is -2.9%.
The figure for `CCN(CC)C(=O)C1=C(C)N(Cc2ccc(OC)cc2)C(=O)C(CC(=O)NCc2ccco2)C1` (stereo not drawn) is -7.01%; for `FC(F)Oc1ccccc1C1CC(c2ccc(Br)s2)Nc2ncnn21` (stereo not drawn) it is 0.72%; for `Cc1ccc(C(C)C)c(OCc2nnc(SCC(=O)Nc3nccs3)n2C)c1` it is -4.42%.
For the molecule `COc1ccc(C)cc1-n1nnnc1SCc1nc2ccccc2c(=O)[nH]1`, the activation was 16.2% (active).
Take `CCN1/C(=C\c2ccc3ccccc3[n+]2CC)Sc2cc(C)ccc21`: the activation was 26.1% (active).
Turning to `COC(=O)c1ccc(CNC(=O)C2CCC(=O)N(Cc3cccc(F)c3)C2)cc1` (stereo not drawn), the activation is -0.82%.
On to `CC(C)Cn1c(CCC(=O)O)ccc1-c1cccs1`, for which the activation was -4.32%.
The figure for `CN(CCO)C(=O)c1nc[nH]c1C(=O)N(C)Cc1ccccc1` is -4.9%; for `COc1cc(OC)cc(C(=O)N[C@H](C(=O)OCC(=O)NC(C)c2ccccc2)C(C)C)c1` (stereo partly drawn) it is 18.7% (active); for `CC1(C(=O)NS(=O)(=O)c2cccc(F)c2)CCN1C(=O)Cc1ccc(Cl)cc1Cl` (stereo not drawn) it is -1.39%.
As for `Cc1ccc2nc(/C(C#N)=C\c3ccc(OC(=O)c4cccs4)cc3)[nH]c2c1`, the activation is 21.8% (active).
The figure for `CC(=O)C[C@@H](O)CC(=O)[C@H]1OC(=O)CCCCCCc2ccccc21` is 10.4%.
The figure for `Cc1ccc(C2(C)NC(=O)N(CC(=O)Nc3ccccc3C(=O)N3CCCCC3)C2=O)cc1` (stereo not drawn) is 0.58%; for `CCN1CCc2nc(NC(=O)c3cc(F)c(F)cc3Cl)sc2C1` it is -7.11%; for `Cc1cc(C)c(S(=O)(=O)N2CCC(C(=O)OCc3c(C)noc3C)CC2)c(C)c1` it is -3.3%.
Turning to `CC(=O)Nc1ccc(OC(=O)COc2ccc(Br)cc2)cc1`, the activation was -5.95%.
The figure for `NS(=O)(=O)c1ccc(NC(=O)COC(=O)CCc2c[nH]c3ccccc23)cc1` is -0.53%.
